Test systems include HCT-15 colon; HT29 colon; SNB-75 CNS; SNB-19 CNS; U251 CNS; PC-3 prostate; SK-MEL-5 melanoma; UACC-62 melanoma; LOX IMVI melanoma; SK-MEL-28 melanoma.
What all share (experiment): NCI-60 one-dose screen, 48 h (100 = growth as untreated, 0 = no growth, -100 = all killed)
Details in all cases: 10 µM

We go through 13 molecules from PubChem BioAssay (NCI).

This is part of a sample that, as a whole, favours compounds with a hit. Of some 83,000 tested, about 20% had one in any assay.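 48-hour exposure, single concentration, 96-well plates; percent growth endpoint where 0 means no net growth. Active: below 10.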 Values without a mark were called inactive. Calls of active or inactive are those of the source.

For the molecule `COc1cc(Cn2c(-c3ccccc3)cc3c2-c2oncc2CC3)cc(OC)c1`, the growth was 15.3% in the test with HCT-15 colon; -8.38% (active) with HT29 colon; 19.5% in the test with SNB-75 CNS; 34.8% in the test on SNB-19 CNS; 18% in the test with U251 CNS; 19.2% in the test with PC-3 prostate. Also, the growth with SK-MEL-5 melanoma is 5.07% (active); in the test with UACC-62 melanoma, 31.6%; in the test on LOX IMVI melanoma, 27.3%; in the test on SK-MEL-28 melanoma, 50.1%.
With `O=C1c2cc(Cl)ccc2-c2c(O)cc(Cl)cc21`, the growth in the test with HCT-15 colon was 81.6%; in the test with HT29 colon it was 95.1%; in the test on SNB-75 CNS, 81.2%; in the test on SNB-19 CNS it was 59.8%; in the test on U251 CNS it was 55.5%; in the test on PC-3 prostate, 78%. Further, the growth was 53% in the test with SK-MEL-5 melanoma, 85% with UACC-62 melanoma, 52% with LOX IMVI melanoma and 106% in the test on SK-MEL-28 melanoma.
For the molecule `Cc1cc2cc3c(=O)[nH]c(=O)cc-3n(CC(O)C(O)C(O)CO)c2cc1C` (stereo not given), the growth was 105% in the test on HCT-15 colon; 110% in the test with HT29 colon; 103% with SNB-75 CNS; 114% in the test on SNB-19 CNS; 104% with U251 CNS; 99.9% with PC-3 prostate. The growth was 110% in the test on SK-MEL-5 melanoma, 112% in the test on UACC-62 melanoma, 99.8% in the test with LOX IMVI melanoma and 114% with SK-MEL-28 melanoma.
For `CCN1CCOC1C(C)C` (stereo not given), the growth was 105% with HCT-15 colon; 99.3% with HT29 colon; 99.8% in the test on SNB-75 CNS; 113% in the test with SNB-19 CNS; 102% in the test with U251 CNS; 93.4% in the test with PC-3 prostate. In addition, the growth in the test on SK-MEL-5 melanoma is 106%; with UACC-62 melanoma, 105%; in the test on LOX IMVI melanoma it was 102%; with SK-MEL-28 melanoma, 108%.
For `O=C(N/N=C/c1ccccc1O)c1ccccc1`, the growth is 23.9% with HCT-15 colon; 45.5% with HT29 colon; 56.6% with SNB-75 CNS; 56% in the test on SNB-19 CNS; 27.6% in the test with U251 CNS; 37.8% with PC-3 prostate. For the same molecule, the growth is 13.3% in the test with SK-MEL-5 melanoma, 13.8% in the test with UACC-62 melanoma, 5.3% (active) in the test with LOX IMVI melanoma and 73.5% in the test with SK-MEL-28 melanoma.
Regarding `Clc1cc(Cl)c(OCCCCCCN2CCNCC2)c(Cl)c1`, the growth was -32% (active) in the test with HCT-15 colon; -34.1% (active) with HT29 colon; 52.7% in the test on SNB-75 CNS; 49.8% in the test on SNB-19 CNS; 8% (active) with U251 CNS; 46.1% in the test on PC-3 prostate. For the same molecule, the growth in the test with SK-MEL-5 melanoma was -15.6% (active); with UACC-62 melanoma, -54.4% (active); with LOX IMVI melanoma, -66.2% (active); in the test on SK-MEL-28 melanoma it was -12.6% (active).
For `CC(C)OCc1cc(CN2CCN(c3cccc(Cl)c3)CC2)c(O)c2ncccc12`, the growth in the test on HCT-15 colon was 4.08% (active); with HT29 colon it was -17.1% (active); in the test on SNB-75 CNS, -25.3% (active); in the test with SNB-19 CNS it was 19.6%; in the test with U251 CNS it was -37.8% (active); in the test with PC-3 prostate it was -0.0543% (active). Further, the growth in the test on SK-MEL-5 melanoma was -85.2% (active); in the test on UACC-62 melanoma, -61.2% (active); in the test on LOX IMVI melanoma it was -73.3% (active); in the test with SK-MEL-28 melanoma, -2.34% (active).
On to `CC(=O)Nc1ccc2c(c1)C(N1CC3CCC(CC3)C1)c1ccccc1-2` (stereo not given), for which the growth is 53.3% with HCT-15 colon; 75.1% in the test on HT29 colon; 88.6% with SNB-75 CNS; 107% with SNB-19 CNS; 77.7% in the test on U251 CNS; 34.8% in the test on PC-3 prostate. For the same molecule, the growth is 49.3% in the test on SK-MEL-5 melanoma, 60.5% in the test on UACC-62 melanoma, 93.3% in the test with LOX IMVI melanoma and 108% with SK-MEL-28 melanoma.
With `CS(=O)(=O)Nc1ccc([N+](=O)[O-])cc1Oc1ccccc1`, the growth in the test on HCT-15 colon is 104%; in the test on HT29 colon, 99.9%; in the test with SNB-75 CNS, 110%; in the test with SNB-19 CNS it was 104%; in the test on U251 CNS, 90.4%; with PC-3 prostate it was 95.4%. Also, the growth in the test on SK-MEL-5 melanoma was 84.2%; in the test with UACC-62 melanoma, 89.8%; in the test on LOX IMVI melanoma it was 88.2%; in the test on SK-MEL-28 melanoma, 118%.
On to `CCCCC(=O)N(c1ccc(Nc2c3ccccc3nc3cc([N+](=O)[O-])ccc23)cc1)S(C)(=O)=O`, for which the growth in the test on HCT-15 colon is 76.3%; in the test with HT29 colon, 79%; in the test on SNB-75 CNS it was 66.1%; in the test with SNB-19 CNS, 69.5%; in the test with U251 CNS, 64.2%; in the test with PC-3 prostate, 52%. Also, the growth with SK-MEL-5 melanoma is 69%; in the test with UACC-62 melanoma it was 75.8%; in the test on LOX IMVI melanoma, 52.5%; in the test with SK-MEL-28 melanoma, 105%.
In the case of `CCN(CCCNC(=O)Cc1cc(=O)oc2cc(N(C)C)ccc12)CCNc1ccnc2cc(Cl)ccc12`, the growth with HCT-15 colon is 83.2%; in the test on HT29 colon, 18.6%; in the test on SNB-75 CNS, 88.6%; in the test with SNB-19 CNS, 91.5%; in the test with U251 CNS, 58.9%; with PC-3 prostate, 78.7%. Also, the growth was 76.2% with SK-MEL-5 melanoma, 98.7% with UACC-62 melanoma, 66.4% with LOX IMVI melanoma and 85% in the test with SK-MEL-28 melanoma.
Turning to `O=[N+]([O-])C1CC2C=CC1C2` (stereo not given), the growth with HCT-15 colon is 100%; in the test on HT29 colon it was 99%; in the test with SNB-75 CNS, 93.1%; in the test on SNB-19 CNS, 109%; in the test on U251 CNS, 101%; with PC-3 prostate, 96.9%. Besides, the growth is 106% with SK-MEL-5 melanoma, 103% in the test with UACC-62 melanoma, 95.6% in the test on LOX IMVI melanoma and 110% in the test with SK-MEL-28 melanoma.
Take `CC1=CSC2=NC(c3ccc(Cl)c(Cl)c3)=CC(c3ccc(Cl)cc3)N12` (stereo not given): the growth with HCT-15 colon is 66.9%; in the test on HT29 colon, 101%; in the test on SNB-75 CNS, -21.8% (active); in the test with SNB-19 CNS, 38.5%; in the test on U251 CNS it was 34.8%; with PC-3 prostate it was 45.4%. Moreover, the growth in the test with SK-MEL-5 melanoma is 13.6%; in the test on UACC-62 melanoma, 10.6%; in the test on LOX IMVI melanoma it was -82.4% (active); in the test on SK-MEL-28 melanoma, 37.4%.
